Measured values taken from PubChem BioAssay AID1159580 (chemical genetic matrix, 2015).
Among all 5,500 compounds or so, about 2,000 (36%) were called active. About 18% were inconclusive and are not listed. Cut-off read from the data, not from the text of the source: active = normalized growth mostly below about 0.91 (no sharp cut-off); inconclusive = no clear call, values can overlap the other calls; inactive = mostly above about 0.92. The list shows a part of the results.

Assay: chemical genetic growth profiling, strain panel (AID 1159580);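 note: tested at 20 µM; growth read once vehicle control cultures reached saturation at 30 °C; 1 = growth at the plate median or of vehicle wells; lower values mean less growth of the strain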
Settings: growth OD
[1] = S. cerevisiae deletion strains, locus YDL101C, strain DUN1, stronger effect = lower value
[2] = S. cerevisiae deletion strains, locus YHR030C, strain SLT2, stronger effect = lower value

Measured: normalized growth

S=C(Nc1ccc(Cl)cc1)SCc1c(Cl)cccc1Cl
inactive: S. cerevisiae deletion strains, locus YAR019C, strain CDC15, stronger effect = lower value 0.976 | S. cerevisiae deletion strains, locus YBL105C, strain PKC1, stronger effect = lower value 0.984 | S. cerevisiae deletion strains, locus YBR135W, strain CKS1, stronger effect = lower value 0.977 | S. cerevisiae deletion strains, locus YBR136W, strain MEC1, stronger effect = lower value 0.996 | S. cerevisiae deletion strains, locus YBR160W, strain CDC28, stronger effect = lower value 0.987 | S. cerevisiae deletion strains, locus YDL017W, strain CDC7, stronger effect = lower value 0.984 | S. cerevisiae deletion strains, locus YDL028C, strain MPS1, stronger effect = lower value 0.985 | [1] 0.993 | S. cerevisiae deletion strains, locus YDL108W, strain KIN28, stronger effect = lower value 0.997 | S. cerevisiae deletion strains, locus YDL132W, strain cdc53, stronger effect = lower value 0.979 | S. cerevisiae deletion strains, locus YDL214C, strain PRR2, stronger effect = lower value 0.96 | S. cerevisiae deletion strains, locus YDR052C, strain DBF4, stronger effect = lower value 0.989 | S. cerevisiae deletion strains, locus YDR054C, strain cdc34, stronger effect = lower value 0.978 | S. cerevisiae deletion strains, locus YDR226W, strain ADK1, stronger effect = lower value 0.983 | S. cerevisiae deletion strains, locus YDR477W, strain SNF1, stronger effect = lower value 0.95 | S. cerevisiae deletion strains, locus YER123W, strain YCK3, stronger effect = lower value 0.973 | S. cerevisiae deletion strains, locus YER133W, strain GLC7, stronger effect = lower value 0.915 | S. cerevisiae deletion strains, locus YFL009W, strain cdc4, stronger effect = lower value 0.977 | S. cerevisiae deletion strains, locus YFL029C, strain CAK1, stronger effect = lower value 0.974 | S. cerevisiae deletion strains, locus YFR003C, strain YPI1, stronger effect = lower value 0.984 | S. cerevisiae deletion strains, locus YFR019W, strain FAB1, stronger effect = lower value 0.961 | S. cerevisiae deletion strains, locus YFR028C, strain CDC14, stronger effect = lower value 0.971 | S. cerevisiae deletion strains, locus YGR040W, strain KSS1, stronger effect = lower value 0.938 | S. cerevisiae deletion strains, locus YGR052W, strain FMP48, stronger effect = lower value 1.06 | S. cerevisiae deletion strains, locus YGR092W, strain DBF2, stronger effect = lower value 0.89 | [2] 0.996 | S. cerevisiae deletion strains, locus YHR079C, strain IRE1, stronger effect = lower value 1.08 | S. cerevisiae deletion strains, locus YHR082C, strain KSP1, stronger effect = lower value 1.03 | S. cerevisiae deletion strains, locus YHR205W, strain SCH9, stronger effect = lower value 0.999 | S. cerevisiae deletion strains, locus YIL147C, strain SLN1, stronger effect = lower value 0.992 | S. cerevisiae deletion strains, locus YJL095W, strain BCK1, stronger effect = lower value 1.05 | S. cerevisiae deletion strains, locus YJL128C, strain PBS2, stronger effect = lower value 0.967 | S. cerevisiae deletion strains, locus YJL157C, strain FAR1, stronger effect = lower value 0.96 | S. cerevisiae deletion strains, locus YJR016C, strain ILV3, stronger effect = lower value 0.973 | S. cerevisiae deletion strains, locus YJR066W, strain TOR1 (second series), stronger effect = lower value 0.932 | S. cerevisiae deletion strains, locus YJR066W, strain TOR1, stronger effect = lower value 1.02 | S. cerevisiae deletion strains, locus YKL048C, strain ELM1, stronger effect = lower value 0.992 | S. cerevisiae deletion strains, locus YKL067W, strain YNK1, stronger effect = lower value 0.972 | S. cerevisiae deletion strains, locus YKL101W, strain HSL1, stronger effect = lower value 0.994 | S. cerevisiae deletion strains, locus YKL193C, strain SDS22, stronger effect = lower value 0.978 | S. cerevisiae deletion strains, locus YKL203C, strain TOR2, stronger effect = lower value 1.02 | S. cerevisiae deletion strains, locus YLR113W, strain HOG1, stronger effect = lower value 1.09 | S. cerevisiae deletion strains, locus YLR133W, strain CKI1, stronger effect = lower value 0.993 | S. cerevisiae deletion strains, locus YLR403W, strain SFP1, stronger effect = lower value 0.95 | S. cerevisiae deletion strains, locus YML070W, strain DAK1, stronger effect = lower value 0.957 | S. cerevisiae deletion strains, locus YMR001C, strain CDC5, stronger effect = lower value 0.971 | S. cerevisiae deletion strains, locus YMR205C, strain PFK2 (second series), stronger effect = lower value 0.987 | S. cerevisiae deletion strains, locus YMR277W, strain FCP1, stronger effect = lower value 0.973 | S. cerevisiae deletion strains, locus YNL006W, strain LST8, stronger effect = lower value 0.972 | S. cerevisiae deletion strains, locus YNL020C, strain ARK1, stronger effect = lower value 0.983 | S. cerevisiae deletion strains, locus YNL161W, strain CBK1, stronger effect = lower value 0.978 | S. cerevisiae deletion strains, locus YNL183C, strain NPR1, stronger effect = lower value 1.03 | S. cerevisiae deletion strains, locus YNL207W, strain RIO2, stronger effect = lower value 0.983 | S. cerevisiae deletion strains, locus YNL222W, strain SSU72, stronger effect = lower value 0.976 | S. cerevisiae deletion strains, locus YNL307C, strain MCK1 (second series), stronger effect = lower value 0.978 | S. cerevisiae deletion strains, locus YOL078W, strain AVO1, stronger effect = lower value 0.979 | S. cerevisiae deletion strains, locus YOL136C, strain PFK27, stronger effect = lower value 0.973 | S. cerevisiae deletion strains, locus YOR061W, strain CKA2, stronger effect = lower value 0.955 | S. cerevisiae deletion strains, locus YOR119C, strain RIO1, stronger effect = lower value 0.97 | S. cerevisiae deletion strains, locus YOR231W, strain MKK1, stronger effect = lower value 1.06 | S. cerevisiae deletion strains, locus YOR329C, strain SCD5, stronger effect = lower value 0.983 | S. cerevisiae deletion strains, locus YPL031C, strain PHO85, stronger effect = lower value 0.956 | S. cerevisiae deletion strains, locus YPL153C, strain RAD53, stronger effect = lower value 0.949 | S. cerevisiae deletion strains, locus YPL204W, strain HRR25, stronger effect = lower value 0.939 | S. cerevisiae deletion strains, locus YPL209C, strain IPL1, stronger effect = lower value 0.989 | S. cerevisiae deletion strains, locus YPL256C, strain CLN2, stronger effect = lower value 1.08 | S. cerevisiae deletion strains, locus YPR025C, strain CCL1, stronger effect = lower value 0.987 | S. cerevisiae deletion strains, locus YPR106W, strain ISR1, stronger effect = lower value 0.994 | S. cerevisiae deletion strains, locus YPR111W, strain DBF20, stronger effect = lower value 0.986 | S. cerevisiae deletion strains, strain NNK1, stronger effect = lower value 0.999 | S. cerevisiae deletion strains, strain TSCII, stronger effect = lower value 0.981

O=C(NC1Cc2ccccc2C1)c1cncc(Br)c1
inactive: S. cerevisiae deletion strains, locus YAL013W, strain DEP1, stronger effect = lower value 1 | S. cerevisiae deletion strains, locus YBR229C, strain ROT2, stronger effect = lower value 0.992 | S. cerevisiae deletion strains, locus YCL061C, strain MRC1, stronger effect = lower value 0.982 | [1] 1 | S. cerevisiae deletion strains, locus YDL134C, strain PPH21, stronger effect = lower value 1.05 | S. cerevisiae deletion strains, locus YDR150W, strain NUM1, stronger effect = lower value 0.937 | S. cerevisiae deletion strains, locus YEL061C, strain CIN8, stronger effect = lower value 0.99 | S. cerevisiae deletion strains, locus YGR078C, strain PAC10, stronger effect = lower value 0.994 | S. cerevisiae deletion strains, locus YGR229C, strain SMI1, stronger effect = lower value 0.985 | [2] 0.848 | S. cerevisiae deletion strains, locus YHR087W, strain rtc3, stronger effect = lower value 0.985 | S. cerevisiae deletion strains, locus YJL187C, strain SWE1, stronger effect = lower value 1.01 | S. cerevisiae deletion strains, locus YJR043C, strain POL32, stronger effect = lower value 0.994 | S. cerevisiae deletion strains, locus YJR075W, strain HOC1, stronger effect = lower value 0.982 | S. cerevisiae deletion strains, locus YKL190W, strain CNB1, stronger effect = lower value 0.99 | S. cerevisiae deletion strains, locus YLR039C, strain RIC1, stronger effect = lower value 1.03 | S. cerevisiae deletion strains, locus YLR058C, strain SHM2 (second series), stronger effect = lower value 0.985 | S. cerevisiae deletion strains, locus YLR085C, strain ARP6, stronger effect = lower value 0.952 | S. cerevisiae deletion strains, locus YLR262C, strain YPT6, stronger effect = lower value 0.992 | S. cerevisiae deletion strains, locus YML094W, strain GIM5, stronger effect = lower value 0.98 | S. cerevisiae deletion strains, locus YMR219W, strain ESC1, stronger effect = lower value 0.991 | S. cerevisiae deletion strains, locus YMR263W, strain SAP30, stronger effect = lower value 0.984 | S. cerevisiae deletion strains, locus YMR307W, strain GAS1, stronger effect = lower value 0.912 | S. cerevisiae deletion strains, locus YNL153C, strain GIM3, stronger effect = lower value 0.994 | S. cerevisiae deletion strains, locus YNL298W, strain CLA4 (second series), stronger effect = lower value 0.966 | S. cerevisiae deletion strains, locus YNL322C, strain KRE1, stronger effect = lower value 0.995 | S. cerevisiae deletion strains, locus YNR030W, strain Alg12, stronger effect = lower value 0.982 | S. cerevisiae deletion strains, locus YPL055C, strain LGE1, stronger effect = lower value 0.982 | S. cerevisiae deletion strains, locus YPL241C, strain CIN2, stronger effect = lower value 0.98 | S. cerevisiae deletion strains, locus YPR135W, strain CTF4, stronger effect = lower value 0.836 | S. cerevisiae strains, strain wild type, stronger effect = lower value 0.988
